The results in this text go back to PubChem BioAssay (NCI).

The panel holds about 83,000 compounds, 20% with a hit somewhere; the sample as a whole holds those more often.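 The test compound was applied at a single concentration to cells in 96-well plates for 48 hours, and percent growth was recorded.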 Unmarked numbers belong to inactive results. Calls of active or inactive are those of the source. The calls were made as follows: active = growth percent below 10; inactive = the rest.

Assay in all cases: NCI-60 one-dose screen, 48 h (100 = growth as untreated, 0 = no growth, -100 = all killed)
What all share (conditions): 10 µM unless noted

The test system of assay [1] is HCT-15 colon.
Assay [2] has as its system HT29 colon.
For assay [3], the system named is SNB-75 CNS.
Assay [4] deals with SNB-19 CNS.
Assay [5] concerns U251 CNS.
In assay [6] the test system is SK-MEL-5 melanoma.
For assay [7], the system named is UACC-62 melanoma.
Assay [8] has as its system LOX IMVI melanoma.
Assay [9] relates to SK-MEL-28 melanoma.
Assay [10] concerns SK-MEL-2 melanoma.
Assay [11] deals with EKVX NSCLC.
The test system of assay [12] is SN12C renal.
For assay [13], the system named is UO-31 renal.
For assay [14], the system named is TK-10 renal.
The subject of assay [15] is ACHN renal.
Assay [16] deals with CAKI-1 renal.
In assay [17] the test system is A498 renal.
The test system of assay [18] is CCRF-CEM leukemia.
Assay [19] deals with MOLT-4 leukemia.

With `O=C(Nc1ccc(I)cc1)c1cc([N+](=O)[O-])ccc1O`, the growth in assay [1] was 36.7%; in [2] it was 48.7%; in assay [3] it was 57%; in assay [4], 35.4%; in assay [5] it was 31.1%; in assay [6], -0.402% (active). Also, the growth in [7] was 0.385% (active); in assay [8], 20.2%; in assay [9], 16.4%; in [10] it was -0.392% (active); in [11], 39.7%; in assay [12], 34.3%. Further, the growth is 22.5% in assay [13]; 40% in [14]; 48.8% in [15]; 30.9% in assay [16]; -27.9% (active) in assay [17]; 28.4% in assay [18]. The growth in assay [19] was 18.8%.

Turning to `COc1ccc(C2CC(c3cccs3)=NN2c2ccc(S(=O)(=O)NC(=O)Nc3ccc(C)cc3)cc2)cc1` (stereo unspecified), the growth in [1] was 99.3%; in assay [2], 128%; in assay [3], 93.7%; in assay [4], 108%; in assay [5], 94.1%; in assay [6], 61.4%. Besides, the growth was 38.1% in [7]; 99.7% in assay [8]; 47.8% in assay [9]; 60.9% in assay [10]; 111% in [12]; 85.7% in assay [13]. Besides, the growth in assay [14] was 96.8%; in [15] it was 96.6%; in assay [16] it was 95.8%; in assay [17], 109%; in [18] it was 87.9%; in [19] it was 94.4%.

On to `CC(C)(C)OC(=O)N[C@@H](Cc1ccccc1)C(=O)N(Cc1ccccc1)C1(C(=O)NCc2ccccc2)CCN(Cc2ccccc2)CC1`, for which the growth in assay [1] is 36.1%; in [2], 23.9%; in assay [3] it was 44.9%; in assay [4], 31.6%; in assay [5] it was 33.8%; in assay [6], 24.3%. Moreover, the growth in assay [7] was 26%; in assay [8], 39%; in assay [9], 69.9%; in assay [10], 55.9%; in [12], 19.3%; in assay [13], 15.5%. The growth in [14] was 62.3%; in assay [15], 40.8%; in [17], 8.13% (active); in assay [18] it was 33.9%; in assay [19] it was 7.74% (active).

Turning to `O=c1cc(C2NCCc3c2[nH]c2ccccc32)c2c(ccc3ccccc32)o1` (stereo unspecified), the growth was 44.5% in assay [1]; 56.2% in assay [2]; 51.6% in assay [3]; 88.3% in assay [4]; 66.1% in assay [5]; 76.4% in assay [6]. The growth in assay [7] is 48.7%; in assay [8], 36.8%; in assay [9], 92.7%; in assay [10], 36.2%; in assay [12], 87.5%; in assay [13], 26.2%. Besides, the growth in assay [14] was 71.7%; in assay [15], 31.7%; in assay [16] it was 15.5%; in assay [18], 77.8%; in [19], 75.1%.

For `Cc1cc2c(c(=O)o1)C(c1ccc(OC(=O)N3CCOCC3)cc1)C(C#N)=C(N)O2` (stereo unspecified), the growth in assay [1] was 101%; in assay [2], 104%; in assay [3], 95.6%; in assay [4], 101%; in assay [5], 100%; in assay [6], 103%. Besides, the growth in assay [7] was 108%; in assay [8] it was 96.4%; in assay [9], 110%; in assay [10], 91.3%; in [12], 108%; in assay [13], 90.2%. Further, the growth in assay [14] was 95.6%; in [15], 102%; in assay [16], 95.2%; in assay [18] it was 111%; in [19], 98.3%.

Regarding `O=[N+]([O-])c1c(S(=O)(=O)O)cc2cc(S(=O)(=O)O)ccc2c1[N+](=O)[O-]`, the growth in [1] is 101%; in assay [2], 103%; in assay [3], 98.1%; in assay [4], 108%; in [5], 100%; in assay [6], 100%. For the same molecule, the growth in assay [7] was 97%; in assay [8], 94.3%; in assay [9], 103%; in [10] it was 107%; in assay [11], 101%; in assay [12], 101%. Further, the growth in assay [13] is 76.5%; in assay [14] it was 93%; in assay [15], 98.8%; in assay [16], 93.8%; in assay [17], 106%; in assay [19], 93.8%.

Regarding `O=C(CNC(=O)c1cccc2ccccc12)Nc1ccccc1Oc1ccccc1`, the growth in assay [1] was 8.09% (active); in assay [2], 1.97% (active); in [3], 38.9%; in assay [4], 33.8%; in assay [5], 11.5%; in assay [6] it was -33.1% (active). Besides, the growth is 21.3% in [7]; 15.5% in assay [8]; 57.8% in [9]; 34.8% in assay [10]; 21.8% in assay [12]; 33.8% in assay [13]. In addition, the growth in assay [14] was 19.8%; in [15], 29.9%; in assay [16], 31.6%; in assay [18] it was 18.3%; in assay [19], 24.2%.

Turning to `COc1cc(NS(C)(=O)=O)ccc1Nc1c2ccc([N+](=O)[O-])cc2nc2c(C)cccc12`, the growth is 12.4% in [1]; -0.0847% (active) in assay [2]; 5.27% (active) in assay [3]; 21.2% in [4]; 0.458% (active) in [5]; -0.826% (active) in assay [6]. For the same molecule, the growth in [7] is 16.2%; in [8] it was -3.95% (active); in assay [9] it was 41.7%; in assay [10] it was 25.4%; in assay [12] it was 2.9% (active); in assay [13], -3.4% (active). Moreover, the growth in assay [14] is 5.21% (active); in [15] it was -30.9% (active); in [16], -21.2% (active); in assay [17], -23.5% (active); in assay [18] it was -11.8% (active); in [19] it was -8.62% (active).
